High-throughput results from PubChem.
ST2 inh: inhibitors of human ST2 (IL1RL1) binding to IL-33, primary screen, biochemical, AlphaLISA; Interleukin-1 receptor-like 1 (Homo sapiens), Q01638; AlphaLISA ST2-Fc/biotin-IL-33 interaction, 1 h; inhibition, % for hits at 17 µM; actives 2.3% (n = 78,000); AID 1259354, 2018; in the data active means inhibition above about 30%
Target sequence (Q01638 whole entry, looked up): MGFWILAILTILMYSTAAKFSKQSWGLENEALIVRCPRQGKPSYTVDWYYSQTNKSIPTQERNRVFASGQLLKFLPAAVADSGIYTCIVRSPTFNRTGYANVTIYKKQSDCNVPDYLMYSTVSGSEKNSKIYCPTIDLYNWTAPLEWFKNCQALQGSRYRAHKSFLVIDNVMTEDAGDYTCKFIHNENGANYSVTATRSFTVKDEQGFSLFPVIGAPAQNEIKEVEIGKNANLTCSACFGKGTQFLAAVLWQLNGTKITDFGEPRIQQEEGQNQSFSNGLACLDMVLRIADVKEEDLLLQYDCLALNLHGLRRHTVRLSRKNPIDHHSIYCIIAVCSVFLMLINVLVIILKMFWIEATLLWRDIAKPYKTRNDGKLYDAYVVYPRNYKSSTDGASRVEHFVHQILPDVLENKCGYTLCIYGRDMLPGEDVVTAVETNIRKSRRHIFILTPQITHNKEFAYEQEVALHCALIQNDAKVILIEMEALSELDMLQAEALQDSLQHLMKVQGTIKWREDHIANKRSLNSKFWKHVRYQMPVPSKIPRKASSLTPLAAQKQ
The depositor's hits bear a star; i = inactive. The entries come from a sample that favours hits as a whole.

SMILES	ST2 inh
Cc1ccc(C2C3=C(Nc4c2c(=O)[nH]c(=O)n4C)c2ccccc2C3=O)cc1Cl (stereo not drawn)	32.0%*
O=[N+]([O-])c1cccc(-c2noc([C@@H]3C[C@@H](O)CN3Cc3ccccc3)n2)c1	i
O=C(NCCc1ccccc1)c1ccc(Cl)c(Cl)c1	i
Oc1ccc(N=Cc2nc(-c3ccccc3)oc2O)cc1	i
CC1CCC(N2CCN(c3ccccc3)CC2)C1 (stereo not drawn)	i
CSc1nc(N)c(C#N)c(-c2ccc(Br)cc2)c1C#N	i
CC(C)Oc1ccc(NC(=O)c2ccc([N+](=O)[O-])cc2Cl)cc1	i
CCOC(=O)c1c(C)oc2ccc(OCc3cccc(Cl)c3)cc12	i
N#Cc1ccc(Oc2ccc(C(=O)O)cc2)cc1C#N	i
Cc1ccc(C(=O)NC2=NCCS2)o1	i
Cc1nn(C(=O)c2cccnc2)c(C)c1Sc1ccc(Br)cc1	i
CC(=O)Nc1ccc(OCc2ccccc2)cc1	i
O=c1oc2ccc([N+](=O)[O-])cc2cc1-c1csc(Nc2ccc(F)cc2)n1	i
O=C(Nc1cc2c(cc1Cl)OCCO2)c1cc(Cl)ccc1O	i
COc1ccc(CCNC(=O)CC(c2ccccc2)c2ccccc2)cc1OC	i
CCCCN(C)S(=O)(=O)c1ccc(C(=O)Nc2nnc(-c3ccc(OC)cc3)o2)cc1	i
COc1ccc(OC)c(S(=O)(=O)Nc2cccc(SC)c2)c1	i
O=C(CC[C@@H]1CNC(=O)[C@@H]2C[C@H](NC(=O)c3ccc(F)c(Cl)c3)CN12)NCc1ccccc1	i
COc1cccc2cc(C(=O)NC(C)=O)c(=Nc3cccc(C(F)(F)F)c3)oc12	i
CCc1ccccc1NC(=O)c1ccc([N+](=O)[O-])cc1	i
COc1ccccc1-c1ccnc(-n2ncc(C(=O)NCc3cccc(F)c3)c2C2CC2)n1	i
Cc1ccc2oc(C(=O)N(C)Cc3snnc3C)cc2c1	i
Cc1nc(CCNC(=O)C2CC(C(C)C)=NO2)sc1C (stereo not drawn)	i
Cc1ccc2ccccc2c1Cn1c(Cl)nc2c1c(=O)n(C)c(=O)n2C	i
COc1ccc(C2CC(=O)C3=C(C2)OC(N)=C(C#N)C3c2ccccc2)cc1OC (stereo not drawn)	i
SMILES	ST2 inh
COc1ccc(/C=C2/C(C)=C(C#N)c3nc(N)c(C#N)c(C)c32)c(OC)c1	43.0%*
Cc1c(N=Cc2cc([N+](=O)[O-])c(Cl)cc2Cl)c(=O)n(-c2ccccc2)n1C	i
O=C(O)c1cc2c3c(c1)C1C=CCC1C(c1ccc(F)cc1)N3CC1CC=CC21 (stereo not drawn)	i
Cc1c(-c2nc3ccccc3c(=O)o2)cccc1[N+](=O)[O-]	30.0%*
COc1ccc(CCC(=O)NCc2ccncc2)cc1	i
Cc1ccc(NC(=O)CC(C)C)c([N+](=O)[O-])c1	i
Cc1c(C(=O)NCc2ccco2)oc2ccc(S(=O)(=O)N(C)C3CCCCC3)cc12	i
O=C(Nc1ccccc1)Oc1cccc(Cl)c1	i
CCOCCn1cnc(-c2ccccc2)c1-c1ccc(-c2cncnc2)cc1	i
CC(C)OCCCNC(=O)C1Cc2ccccc2CN1S(C)(=O)=O (stereo not drawn)	i
Cc1ccc(NC2CCCN(C(=O)c3ccc4c(c3)no[n+]4[O-])C2)cc1C (stereo not drawn)	i
COc1ccc(OC)c(CNC(=O)CC2C(=O)NCCN2Cc2cccc(F)c2F)c1 (stereo not drawn)	i
C/C(=C\c1ccccc1)c1nc2ccc([N+](=O)[O-])cc2[nH]1	i
COc1cc(/C=C2\C(=O)Nc3ccc(Br)cc32)cc([N+](=O)[O-])c1O	31.0%*
N#Cc1c(N)n(-c2ccc(Br)cc2)c2nc3ccccc3nc12	i
CSCCC(NC(=O)C1CCCCC1)C(=O)Nc1ccc(Br)c(C)c1 (stereo not drawn)	i
Cc1cccn2c(=O)c(C=NCc3ccco3)c(Nc3ccc(Cl)cc3)nc12	34.0%*
CCC(=O)Nc1nonc1-c1nc2ccccc2n1Cc1ccc(Cl)cc1Cl	i
Cc1c(C(=O)NCCOC(C)C)sc2ncnc(N3CCCCCCC3)c12	i
CCOc1ccc(C(=O)N(c2ccc(C)c(C)c2)C2C=CS(=O)(=O)C2)cc1 (stereo not drawn)	i
O=c1[nH]nc(CCc2ccccc2O)n1Cc1ccco1	i
Cc1ccc(CN2CC34C=CC(O3)C(C(=O)NCc3ccccc3)C4C2=O)cc1 (stereo not drawn)	i
CC(=O)N1CCC(N2C[C@H](O)C[C@H]2c2nc(-c3ccc4c(c3)OCO4)no2)CC1	42.0%*
CCOc1cc(/C=C2/NC(=O)NC2=O)c(Br)cc1O	i
Cc1cc(C)cc(-n2cc3c(c2-c2ccccc2)c(=O)n(C)c(=O)n3C)c1	i
SMILES	ST2 inh
Cc1cc(Cl)ccc1-c1ccc(C=O)o1	i
CCOC(=O)c1c(NC(=O)c2cccs2)sc2c1CCC(CC)C2 (stereo not drawn)	i
O=C1Nc2ccccc2/C1=C/C(=O)c1ccc(Cl)cc1	32.0%*
Cc1ncc(CN2CCC(Cn3cc(-c4ccccn4)nn3)CC2)s1	i
COc1ccc(C(=O)N2CCN=C2SCc2ccccc2F)cc1OC	i
COc1ccc2nc3oc(C(=O)Nc4ccc(OC)c(Cl)c4)cc3cc2c1	37.0%*
CN(C)C(C(=O)N1C[C@@H]2[C@H](C1)[C@H]1CC[C@@H]2O1)c1ccc2c(c1)OCO2 (stereo partly drawn)	50.0%*
c1ccc(-c2nnc(SCC3CCOCO3)n2-c2ccccc2)cc1 (stereo not drawn)	31.0%*
O=C1Nc2ccccc2C(O)(C(=O)NCCCN2CCCC2)N1c1c(F)cccc1F (stereo not drawn)	i
O=C(CSc1nnc(SCC(=O)c2ccc(O)cc2)s1)c1ccc(O)cc1	i
Fc1cccc2sc(Nc3nnc(-c4cccs4)o3)nc12	i
Cc1ccccc1OCCCN1CCOCC1	i
COc1ccc(N2CC(NC(=O)c3ccc(Br)o3)CC2=O)cc1 (stereo not drawn)	31.0%*
COc1ccc(NC(=O)c2oc3ccccc3c2NC(=O)C2CCCC2)c(OC)c1	i
CC1=C[C@@H](CNC(=O)c2ccc(C#N)cc2)[C@H](C(C)C)C[C@H]1CC(=O)NCCN(C)C	31.0%*
CCCN1CCN(c2ncnc3sc(C(=O)O)c(C)c23)CC1	i
COc1ccc(-c2oc3ncn(CCO)c(=N)c3c2-c2ccc(OC)cc2)cc1	i
O=C(CSc1nnc(-c2ccco2)n1-c1ccccc1)NCC1CCCO1 (stereo not drawn)	i
CCOCCCNC(=O)c1cc2cc3cc(OC)ccc3nc2o1	i
C=CCOC(=O)NCc1cnn2ccccc12	40.0%*
COc1ccccc1-n1c(O)c(C=Nc2ccc(C)cc2)c2ccccc2c1=O	34.0%*
CN(C)c1ccc(/C=C/c2nc3ccccc3c(=O)n2CCCO)cc1	i
CC(C)(O[C@@H]1O[C@H](CO)[C@@H](O)[C@H](O)[C@H]1O)C(OC(=O)/C=C/c1ccc(O)cc1)C(=O)OCc1ccc(O[C@@H]2O[C@H](CO)[C@@H](O)[C@H](O)[C@H]2O)cc1 (stereo partly drawn)	i
COc1ccc(Oc2nc3c(c(=O)n(Cc4ccccc4)c(=O)n3C)n2C)cc1	35.0%*
CN(C)CCCN1C(=O)NC(Cc2cccc(F)c2)(C2CCN(C(=O)C3=CCCC3)CC2)C1=O (stereo not drawn)	i
